Experimental data taken from the supplement of paper PMC6555819.

Experiments:
Experiment in all cases: PBM binding z-score (relative to random genomic background probes); higher = stronger binding; sequences stand for … in GC…GCGATTGACAGCGTAGAATGAAGG
[1] = tested on: FXR:RXRa (NR concentration 270 nM, RXRa partner concentration 90 nM)
Procedure, shortened: (§1)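 Custom Agilent 4×180K protein-binding microarrays carried double-stranded probes, each with a 34-nt variable region. These regions held direct-repeat seeds, single-nucleotide variants, half-site ablations and random human genomic background sequences. Ligand-free nuclear receptor dimers were incubated on the arrays for 1 h, antibodies against each partner (one per run) detected binding, and scanned fluorescence was regression-normalized. Binding z-scores take the random background probes as reference.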

[2] = tested on: LXRa:RXRa (NR concentration 270 nM, RXRa partner concentration 90 nM)
Procedure, shortened: as §1

[3] = tested on: LXRa homodimer (NR concentration 270 nM)
Procedure, shortened: as §1

[4] = tested on: LXRb:RXRa (NR concentration 270 nM, RXRa partner concentration 90 nM)
Procedure, shortened: as §1

[5] = tested on: LXRb homodimer (NR concentration 270 nM)
Procedure, shortened: as §1

[6] = tested on: PPARa:RXRa (NR concentration 270 nM, RXRa partner concentration 90 nM)
Procedure, shortened: as §1

[7] = tested on: PPARg:RXRa (NR concentration 180 nM, RXRa partner concentration 90 nM)
Procedure, shortened: as §1

[8] = tested on: PPARg:RXRa 270nM:90nM, anti-RXR (NR concentration 270 nM, RXRa partner concentration 90 nM)
Procedure, shortened: as §1

[9] = tested on: PPARg:RXRa 30nM:10nM, anti-RXR (NR concentration 30 nM, RXRa partner concentration 10 nM)
Procedure, shortened: as §1

[10] = tested on: PPARg:RXRa 90nM:30nM, anti-RXR (NR concentration 90 nM, RXRa partner concentration 30 nM)
Procedure, shortened: as §1

Sequence	PBM binding z-score [1]	PBM binding z-score [2]	PBM binding z-score [3]	PBM binding z-score [4]	PBM binding z-score [5]	PBM binding z-score [6]	PBM binding z-score [7]	PBM binding z-score [8]	PBM binding z-score [9]	PBM binding z-score [10]
ACTAGTAGGCCAAGTTTGGGTCACTCAAACAAAG	0.368	0.0962	-0.261	0.884	-0.17	2.34	2.17	2.27	0.504	1.13
ATCTCTAGGTAAGACTGAGTTCAGTGAAGAACGC	0.449	0.657	0.601	0.352	0.691	0.568	-0.0566	0.369	0.167	0.0734
TCTATTAGTTGATTAGGGCAACAGAAACAGCGGA	0.997	0.779	0.0498	0.646	0.947	1.01	0.317	1.96	3.53	2.85
CCAGACAGGTGAGAGGGTAACTCAGCCTCGATTA	0.0104	0.0679	-0.0244	0.043	-0.609	1.65	1.99	2.94	0.655	2.18
TTACCAGGGTGAAAGGTCGTTGATGCACGCCTTG	3.76	3.21	0.701	3.12	-0.0752	5.36	8.62	7.7	6.89	9.22
TAGCCTAGGTCATTCGGGGGCCAGTATAGAAAGC	5.41	4.7	1.38	5.3	9.24	4.26	3.69	4.12	1.38	3.17
TCTTGTTGGTCACGGAGGTCACACACGACGGGTA	3.76	3.86	3.29	3.62	2.2	4.14	3.58	4.44	3.5	4.07
ATCTCTAGGTAAACATAGTTCAGTGAATGCAAAT	0.367	4.22	0.983	1.07	0.728	0.819	1.12	1.07	0.499	0.945
TCTAGTTGGTCACGAAGGTCACACACGACGGGTA	2.82	3.04	1.75	3.17	0.769	3.71	3.45	4.6	3.66	4.25
ATCTCTAGGTAAAAGTTCAGTGGATCCCGAGGAT	1.06	1.66	1.37	1.03	1.11	4.09	7.94	7.5	7.58	8.5
CGAACTAGGGCAAGGACAGTGAATCTCCGCACGC	0.00807	-0.366	0.0437	-0.81	-0.814	1.76	2.96	3.03	0.479	1.87
CAAACTAAGTCAAAGGTCAAAGTCGAGCCAACCA	6.46	6.42	5.19	6.08	2.84	6.84	11.4	10.3	11.8	12.2
TCTATTAGTTGATTAGGGCAACCAAAACAGCGGA	0.762	0.673	0.188	0.699	0.773	1.06	0.435	2.01	3.9	2.83
GGAACGAGGGCTAAGTTGATAGCATCTGTCGACG	-0.545	-0.626	-0.392	-0.796	-0.848	0.746	1.37	2.81	1.41	2.31
TCTTGTAGATCAAAGGTTATGAAAGCCGAAGCCT	1.67	2.16	0.00882	2.21	0.156	4.58	7.9	7.7	7.23	8.56
ACAGACACGTGAGTGAAGGTAACTCAGCTGGACG	-0.234	-0.154	-0.292	-0.456	-0.355	-0.342	0.663	-0.357	-0.193	-0.63
GCTTACGGGTCAAAGGTTATAGGATGAATAGAAT	7.58	5.53	0.854	5.77	0.455	6.89	11.4	9.24	10	10.9
AGAACAAGGGCAATGAGTTGATAGCACGGGTGGC	0.13	0.0784	-0.454	0.0189	0.008	0.573	1.26	0.0922	-0.195	-0.176
GCTCCTAGGTCAGGTTGGTCAGCTAACGGGTACG	1.88	1.13	0.0623	1.09	0.0222	2.12	0.889	1.34	-0.42	0.479
GCGACTGGGGCAAAGCAGGTTCCCATAAGGTTGG	-0.34	-0.649	-0.593	-0.596	-1.21	0.522	0.609	0.847	-0.583	0.203
TAGCCTAGGTCATTGGGCCGGTATAGTACGCATC	4.26	2.99	0.765	2.23	0.429	3.43	2.46	2.72	0.313	1.53
TGAATGAGGTTAAAGACCAGGGAACGTGGCGTCG	2.78	2.16	-0.15	1.26	0.1	3.51	3.08	4.46	2.42	4.02
CTTAGCAGGCCAATCTGGGTCACTCAAGGCTTGA	0.29	1.18	-0.362	0.386	-0.93	3.08	2.4	2.51	-0.0201	1.43
